Anthrax LF inh2: anthrax lethal factor protease inhibition. P15917. hit rate 0.12% among 360,000. inhibition, % at 10 µM. multiplex microsphere protease cleavage assay, LF; further: plate controls were buffer without enzyme for full effect and enzyme alone for no effect
BoNT F protease: BoNT F light chain protease inhibition; inhibition, % at 10 µM; hit rate 0.22% among 360,000; Multiplex microsphere protease cleavage assay, flow cytometry; AID 588497; in the data active means inhibition above about 35%, passing the limit was not always enough; inconclusive means no clear call, values can overlap the other calls; further: plate controls were buffer without enzyme for full effect and enzyme alone for no effect
Autofluor counter: compound fluorescence in toxin protease inhibitor counterscreen; compound autofluorescence counterscreen, microsphere flow cytometry; stronger effect = higher value; fluorescence intensity (concentration not given with the values); hit rate 3.1% among 360,000; AID 624483; in the data active means fluorescence intensity above about 16000; inconclusive means no clear call, values can overlap the other calls
BoNT-A LC inh2: blocks Botulinum neurotoxin A light chain protease | multiplex microsphere protease substrate cleavage, flow cytometry | inhibition, % at 10 µM | hit rate 0.17% among 360,000; further: plate controls were buffer without enzyme for full effect and enzyme alone for no effect
BJeLR lethal: kills HRASV12-expressing BJeLR cells; inhibition, % (no concentration beside the values); AID 1554; BJeLR (HRASV12) viability, CellTiter-Glo ATP luminescence, 48 h; hit rate 0.17% among 300,000; in the data active means inhibition above about 50%; inconclusive means no clear call, values can overlap the other calls
Active calls of the source: *; ? = inconclusive; / = not tested or not shown. A selection: hits, their analogues and other compounds. The true share with any hit is near 3.5%. Unless noted, no stated cut-off is given here; in the data, active means inhibition above about 30%; inconclusive means no clear call, values can overlap the other calls; inactive means below that.

SMILES	Anthrax LF inh2	BoNT F protease	Autofluor counter	BoNT-A LC inh2	BJeLR lethal
O=C(CN1CCN(c2nc(-c3ccccc3)cs2)CC1)NNC(=O)c1ccco1	-9	1	5272	-2	-3
CCOc1ccc(OCC)c(-c2c(=O)n(OCc3ccccc3Br)c3ccccc3[n+]2[O-])c1	1	-3	22784*	0	-3
COC(CNC(=O)C1CCCN(S(=O)(=O)c2c(C)noc2/C=C/c2cccs2)C1)OC (configuration not stated)	3	1	4754	0	-1
O=C1NCCCC2c3c(cc(Br)c(O)c3Br)OC12N1CCOCC1 (configuration not stated)	4	9	20273*	6	/
Cc1ccc(C2=NN(S(=O)(=O)c3ccccc3)C(c3ccco3)C2)cc1 (configuration not stated)	4	3	7991	-2	/
CCn1ncc(S(=O)(=O)Nc2cc(Cl)ccc2C)c1C	-2	-2	4813	-3	-11
CCC1S/C(=N/N=C/c2ccco2)N(Cc2ccc(F)cc2)C1=O (configuration not stated)	/	/	/	/	12
COc1cc(C2Nc3cccc4cccc(c34)N2)ccc1O	-15	?	3240	-5	-9
Cc1ccc(C(=O)NNC(=O)c2ccc(S(=O)(=O)N3CCOCC3)cc2)cc1	5	-14	3594	-1	-8
COc1ccc(CC(=O)Nc2c3c(nn2-c2cccc(C)c2C)CS(=O)(=O)C3)cc1	1	1	22126*	1	5
Cc1cc(Cl)ccc1NC(=O)CCCN1C(=O)CCC1=O	-1	-6	11642	0	6
Cc1cc(NC(=O)CCN2C(=O)C3C4CCC(C4)C3C2=O)cc(C)c1Br (configuration not stated)	1	-5	2612	1	-8
Cc1ccc(CSc2nnc(-c3ccccn3)n2C)cc1	3	-9	5575	-1	3
O=C(/C=C/c1ccc(Cl)cc1Cl)NCCSc1ccccc1	-1	1	2012	0	-5
COc1ccc(COc2ccsc2C(=O)Nc2ccc(Cl)cc2)cc1	1	2	19044*	1	6
Cc1cccc2nc(=S)n(C(=O)c3ccco3)n12	-29	14	15901	12	3
COc1ccc(CSc2nc(C)cc(=O)[nH]2)cc1Br	0	2	23006*	0	0
COc1cc(CN2C[C@@H](CO)O[C@@H](n3cnc4c(NCC(C)C)ncnc43)C2)cc(OC)c1OC	1	-3	3697	0	/
Cn1cccc1-c1nc2ccc(NC(=O)c3ccc([N+](=O)[O-])cc3)cc2[nH]1	-4	-12	19889*	1	9
CCOC(=O)CC(=O)CSc1nc2ccccc2c(=O)n1-c1ccc(C(=O)N2CCOCC2)cc1	0	0	10639	0	0
CCN(CC)c1ccc(C=Nc2cccnc2Cl)c(O)c1	-6	-28	4198	1	2
C=CCn1c(=N)c(C(=O)NCCCOC)cc2c(=O)n3cccc(C)c3nc21	3	0	2506	2	-8
O=C(c1cc(Cl)ccc1Cl)N1CCc2ccccc21	-11	?	3260	5	-6
COC(=O)c1ccc(C(=O)OC)c(NC(=O)c2cnc3n(c2=O)CCS3)c1	-1	3	16274*	?	-13
COc1cccc(CN2CCC2(C)C(=O)Nc2ccc3c(c2)OCO3)c1F (configuration not stated)	-8	-22	2982	-1	/
SMILES	Anthrax LF inh2	BoNT F protease	Autofluor counter	BoNT-A LC inh2	BJeLR lethal
Cc1cccc(C)c1-n1nnnc1C1c2ccccc2C(=O)N1C1CC1 (configuration not stated)	-1	1	5758	1	/
CCCCCC1CC(CC#CCN2CCOCC2)C(=O)O1 (configuration not stated)	-1	6	21965*	4	15
Cc1ccc(S(=O)(=O)Cc2ccc(C(=O)NCCCN3CCCC3=O)o2)cc1	-2	-2	20958*	-1	0
Cn1cc(S(=O)(=O)N2CCOCC2)cc1C(=O)Nc1cccc(Cl)c1	-4	-13	4447	0	-2
CCOC(=O)Cn1nnnc1CN(Cc1cccs1)Cc1cc2cc(C)cc(C)c2[nH]c1=O	4	-1	23938*	-1	3
CC(C)C(NC(=O)c1ccc(S(=O)(=O)N2CCOCC2)cc1)c1nc2ccccc2[nH]1 (configuration not stated)	-3	-3	22568*	0	-2
NC(=S)Nc1ccc(Cl)c(Cl)c1	52*	?	4462	-1	2
Cc1cc(C)n2nc(C)c(-c3ccc(Cl)cc3)c2n1	-21	-22	3937	-2	3
Cc1ccc(OC(=O)c2ccncc2)c(C)c1	-13	47*	3621	0	-12
C=CCn1c(CNC(=O)c2ccco2)nnc1SCC(=O)c1ccc(F)cc1	2	25	3682	-2	4
C=CCc1cccc2ccc(=O)oc12	19	37*	6128	4	20
COc1ccc(OC)c(NC(=O)Cc2coc3cc(C)cc(C)c23)c1	-4	-1	22476*	?	-1
COCCn1c(N)c(N(Cc2ccccc2)C(=O)C(C)Oc2ccc(Br)cc2)c(=O)[nH]c1=O (configuration not stated)	1	0	3878	0	/
O=C1NCCN1C(=O)c1ccco1	0	-2	22557*	-2	0
Cc1cc2cc(C=O)c(Cl)nc2cc1C	-3	-7	17857*	-3	1
CCCCCCC(=O)N(O)C1CC(=O)N(c2ccc(C)cc2)C1=O (configuration not stated)	-53	0	2106	30*	-3
CCOC(=O)C1CCCN(c2c(NCCCN(CC)c3cccc(C)c3)c(=O)c2=O)C1 (configuration not stated)	-2	-1	2791	0	6
O=S(=O)(c1ccc(N2CCCC2)cc1)C(F)(F)F	-1	1	16476*	1	1
CCCN(CCC)C(=S)NC(=O)c1ccc(Cl)cc1Cl	2	3	21981*	1	-1
Cc1ccc(-c2noc(CN(C(=O)C(c3ccccc3)c3ccccc3)C(C)C)n2)cc1	-4	-7	23813*	-2	-3
COc1cccc(Cn2c(=S)[nH]c3ccc(N4CCOCC4)cc3c2=O)c1	-1	-3	20640*	-3	-4
CCC(Sc1nc2cc3c(cc2c(=O)n1Cc1ccco1)OCO3)C(=O)Nc1cccc(OC)c1 (configuration not stated)	-6	2	21154*	1	2
C=CCNC(=S)NNC(=O)c1cccn(Cc2ccc(Cl)cc2Cl)c1=O	-2	-4	22647*	?	-4
CC(=O)Nc1ccc(S(=O)(=O)CC(=O)CS(=O)(=O)c2ccc(NC(C)=O)cc2)cc1	-4	-9	3028	0	/
Cn1c(=O)n(Cc2ccccc2)c(=O)c2c1nc1n2CCCN1Cc1ccccc1	-2	-29	4922	-1	-5
Cc1ccc(S(=O)(=O)NCCc2nnc(SCc3cccnc3)n2C)cc1	-1	3	5125	2	-4

From PubChem BioAssay
